# Assay results as given in PubChem BioAssay AID2726 (Broad Institute, 2010).
# Some of the results follow. Activity calls are given as the source filed them.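 Rule for the calls: active = every replicate shows growth inhibition above 50%; inconclusive = at least half, but not all, replicates pass that cutoff; inactive = fewer than half of replicates pass it.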
# Assay: Vibrio harveyi growth inhibition, confirmation, counter-screen for AI-2 quorum sensing project, JMH597 strain, OD600 absorbance (AID 2726)
# Conditions: 9 h, at 7.5 µM, hits give high values, lacks LuxN and CqsS sensors
row,SMILES,growth inhibition
1,COc1ccc(/C(N)=N/OC(=O)Cc2ccccc2)cc1,15.4% (inactive)
2,Cc1cc(CN(C)C(=O)c2cc(COc3ccc(C)c(C)c3)on2)n[nH]1,25.5% (inactive)
3,Cc1ccccc1C(=O)Nc1ccc(N2CCCCCC2)cc1,25.5% (inactive)
4,CCOC(=O)c1nn(-c2cccc(C)c2)cc1C(=O)c1ccccc1,-8.39% (inactive)
5,CN(Cc1cnccn1)C(=O)c1cc(COc2cccc(C(F)(F)F)c2)on1,4.24% (inactive)
6,O=C(/C=C/c1ccc2c(c1)OCCO2)c1ccc(O)cc1,2.39% (inactive)
7,Cc1ccc(NC(=O)C2CC2c2ccccc2)cc1 (stereo not given),-14.1% (inactive)
8,COC(=O)C1CCN(C(=O)c2ccc3oc(Cc4ccc(Cl)cc4)nc3c2)CC1,26.4% (inactive)
9,O=C(COc1ncnc2ccccc12)NC(=O)NCc1ccccc1,17.5% (inactive)
10,O=C(Nc1ccc(F)c(Cl)c1)C1CCN(S(=O)(=O)c2cccnc2)CC1,-9.31% (inactive)
11,COc1cccc(NC(=O)NCc2ccc(F)cc2)c1,-8.06% (inactive)
12,O=C(CCC(=O)c1cccs1)Nc1nc2ccccc2s1,-16.4% (inactive)
13,Cc1ccccc1NC(=O)CCOc1ccccc1,-12.9% (inactive)
14,O=C(/C=C/c1ccc2c(c1)OCO2)NCc1ccc(F)cc1,4.99% (inactive)
15,O=C(COC(=O)C1CCCCC1)Nc1ccc([N+](=O)[O-])cc1,-6.27% (inactive)
